Compound activity deposited in PubChem BioAssay by Johns Hopkins Ion Channel Center.
An excerpt weighted towards active compounds, which were near 2.3% of everything screened.
CHT block: human CHT choline transport inhibition; Q9GZV3; CHT-expressing cells, membrane potential dye, choline response; active compounds read low; B-score at 10 µM; hit rate 0.86% among 310,000; AID 488975;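 active = B-score over 3 SD under the library average, and starting fluorescence ratio not unusually high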;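 note: choline stimulus applied at its EC90 after an EC20 pre-addition; B-score computed on integrated fluorescence ratio after choline addition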
ANO1 activ: mouse TMEM16A channel activation, primary screen; Q8BHY3; HEK293 TMEM16A/YFP-H148Q/I152L, iodide quench fluorescence; active compounds read low; B-score at 10 µM; hit rate 0.3% among 340,000; AID 623877;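 active = fluorescence-ratio B-score plate-corrected deviation score at least 3 library SD below zero, with starting fluorescence score within 5 deviations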;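 note: channel opened by trigger with iodide after compound preincubation; score built on the fluorescence ratio of max minus min over baseline; more negative score means more quench and so TMEM16A activation or potentiation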
CHT allo act: allosterically activates the human high affinity choline transporter; hit rate 0.49% among 310,000; Q9GZV3; CHT-expressing cells, membrane potential dye, choline EC20; active compounds read high; LV-AA mutant CHT in HEK293 cells; B-score at 10 µM;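 active = initial fluorescence not abnormally high and integrated response B-score, plate-corrected, over 3 SD above library mean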
TMEM16A inh: blocks the mouse calcium-activated chloride channel TMEM16A. normalized B-score (activity score, 25-100; higher = stronger inhibition) at 10 µM. hit rate 1.2% among 310,000. HEK293 TMEM16A/YFP iodide influx fluorescence, ionomycin. AID 588511. Q8BHY3;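 active = ratio plate-corrected score three or more library SD toward inhibition, starting fluorescence score within five deviations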;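 note: score derived from kinetic fluorescence span divided by baseline fluorescence per well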
CHT inh conf: confirmation of human choline transporter CHT inhibitors | shares compounds with CHT block | CHT-expressing cells, choline membrane potential dye; LV-to-AA substituted CHT, HEK293 cells | CHT activity remaining % of control (active compounds read low), % at 10 µM | hit rate 70% among 2,400 | AID 493221;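 active = choline transporter activity left, mean of duplicates at 10 µM, below buffer-only control mean minus 3 SD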;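 note: depolarization triggered by choline at its EC90 following an EC20 pre-addition; 0% = hemicholinium-3 full block and 100% = buffer-only control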
HEK293 MPD ctr: counter-screen for CHT inhibitors: effect in parental HEK293 cells; shares compounds with CHT block; membrane potential dye, choline response; active = decrease or increase beyond buffer ±3SD; membrane potential ratio readout (active if shifted either direction beyond buffer ±3SD; no single direction) at 10 µM; hit rate 4% among 2,400; AID 493222;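 note: parental cells lack the transporter so any hit is non-specific; ratio is peak minus trough fluorescence over baseline after EC90 choline challenge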
* hit, by the source's call; i = inactive; · = no result given.

SMILES | CHT block | ANO1 activ | CHT allo act | TMEM16A inh | CHT inh conf | HEK293 MPD ctr
COC(=O)C1CCN(S(=O)(=O)CCNC(=O)c2ccc3c(c2)OCO3)CC1 | i | i | i | i | · | ·
CCOc1ccc(NC(=O)CN(C)C(=O)c2ccc(NC3CC3)c([N+](=O)[O-])c2)cc1OCC | i | i | i | i | · | ·
CC(/C=C1\SC(=S)N(CC(=O)O)C1=O)=C\c1ccccc1 | -6* | i | i | i | 40%* | i
Cc1ccc(Nc2nnc(C3C(=O)N(C)C4(C)CC3c3cc(Br)ccc3O4)s2)cc1 (configuration not stated) | -5.5* | i | i | i | i | i
O=C(Nc1ccc(S(=O)(=O)NC2=NCCCCC2)cc1)c1ccc(C(F)(F)F)cc1 | -6.8* | i | i | i | 41%* | i
CCN(CC)S(=O)(=O)c1ccc2c(c1)[nH]c(=S)n2CC | i | i | i | i | · | ·
O=S(=O)(c1ccc(NCCOc2ccccc2)nc1)N1CCCC1 | · | i | · | · | · | ·
C/C=C/C(=O)Nc1cccc(C(F)(F)F)c1 | i | i | i | i | · | ·
Nc1nc(Cl)cc(NCCc2ccc(O)cc2)n1 | i | i | i | i | · | ·
COc1ccc(C(=O)N/C(=C/c2cccnc2)C(=O)Nc2cccc(C(C)=O)c2)cc1OC | i | i | i | i | · | ·
O=C(CSc1nc2ccccc2c(=O)n1C1CC1)NCc1ccccc1 | -5.1* | i | i | i | 67%* | i
CCc1cccc(NC(=O)C2CCCN(S(=O)(=O)c3cccs3)C2)c1 (configuration not stated) | i | i | i | i | · | ·
Cc1csc(NC(=O)CCN2C(=O)c3ccccc3S2(=O)=O)n1 | -5.9* | i | i | i | 69%* | i
c1ccc(OCCCc2nc(-c3ccncc3)no2)cc1 | i | i | i | i | 59%* | -8.4*
CCc1cccc(NS(=O)(=O)c2c(C)nc3scc(C)n3c2=O)c1 | i | i | i | i | · | ·
COc1ccc(CNCCc2ccccc2)cc1OCC(N)=O | i | i | i | i | · | ·
CCOC(=O)C(C)Sc1nnc(NC(=O)c2cccc([N+](=O)[O-])c2C)s1 (configuration not stated) | -5.2* | i | i | i | 52%* | i
CCOc1ccc(N/N=C(/C#N)C(N)=O)cc1 | i | i | i | i | · | ·
O=C(c1cccs1)c1ccccc1Cc1cccs1 | · | i | · | · | · | ·
COc1ccccc1NC(=O)CNS(=O)(=O)c1ccccc1 | -5.7* | i | i | i | i | i
CCCc1nc2oc(C(=O)OCC)c(N)c2c2c1COC(C)(C)C2 | -6.3* | i | i | i | 33%* | i
O=C(CCCSc1nc2ccccc2s1)NC1=NCCS1 | -15* | i | i | i | 4.3%* | i
CC(C)(C)C(=O)NNC(=O)c1cc2sccc2s1 | -5.8* | i | i | i | i | i
CC(C)[C@H](NC(=O)c1ccco1)C(=O)OCC(=O)Nc1ccc(Cl)c(S(=O)(=O)N(C)C)c1 | i | i | i | i | · | ·
COc1ccc(OC)c2c(C)cc(N3CCCCCC3)nc12 | i | i | i | i | · | ·
SMILES | CHT block | ANO1 activ | CHT allo act | TMEM16A inh | CHT inh conf | HEK293 MPD ctr
COc1cc(/C=C2/S/C(=N/S(=O)(=O)Cc3ccccc3)NC2=O)c([N+](=O)[O-])cc1OC | -6.3* | i | i | i | 37%* | i
O=C(NNC(=S)Nc1ccc(Cl)cc1Cl)c1ccc(N2CCOCC2)c([N+](=O)[O-])c1 | -5.5* | i | i | i | 35%* | i
CC(NC(=O)/C(C#N)=C/c1ccc([N+](=O)[O-])o1)c1ccccc1 (configuration not stated) | -5.3* | i | i | i | 62%* | i
O=C(CC1CCCCC1)c1c(O)c2ccccc2oc1=O | -7.4* | i | i | i | 44%* | 4.6*
COC(=O)c1ccc(CSc2cc(C)c3ccccc3n2)o1 | i | i | i | i | · | ·
CCCCn1c(-c2csc(CCC)c2)n[nH]c1=S | -5.6* | i | i | i | i | i
Cc1cc(NC(=O)CCC(=O)N(Cc2ccccc2)C(C(=O)NC2CCCC2)c2ccco2)no1 (configuration not stated) | i | i | i | i | · | ·
COc1ccc(OCCOC(=O)c2ccc(F)c(S(=O)(=O)N3CCOCC3)c2)cc1 | · | i | · | · | · | ·
CCCN1CCN(C2CCCCC2NS(=O)(=O)c2ccc(Cl)cc2)CC1 (configuration not stated) | i | i | i | i | · | ·
CSCCC(NC(=O)c1ccc(Cl)cc1)C(=O)OCC(=O)NCc1ccco1 (configuration not stated) | i | i | i | i | · | ·
CCCOc1ccc(-c2c(=O)n(O)c3ccccc3[n+]2[O-])cc1 | i | i | i | i | · | ·
COc1cccc(CNC(=O)Cn2c(=O)n(CCC(=O)N3CCCCC3)c(=O)c3sccc32)c1 | i | i | i | i | · | ·
O=C(NCCCOc1cccc(CN2CCCCC2)c1)c1ccc(Cl)c(Cl)c1 | -11* | i | i | i | 22%* | 2.4*
Cc1cc(C(=O)CSc2nc(N)cc(N)n2)c(C)n1CC1CCCO1 (configuration not stated) | · | i | · | · | · | ·
NCCCC[C@H]1CN=C(N)N1CC1CCCCC1 | i | i | i | i | · | ·
CC(NC(=O)/C=C/c1ccccc1)c1ccccc1 (configuration not stated) | -5.4* | i | i | i | i | i
O=C(CNS(=O)(=O)c1ccccc1)Nc1ccccc1Br | i | i | i | i | · | ·
Nc1ccc2c(c1)C(=O)C(=O)c1ccccc1-2 | i | i | i | 25* | · | ·
CN1CCN(C(=S)c2ccc(-c3cc(Cl)ccc3Cl)o2)CC1 | -9.7* | i | i | i | i | i
O=C(CSCc1nc2ccccc2[nH]1)N1CCN(c2cccc(Cl)c2)CC1 | i | i | i | i | · | ·
CCCn1c(=O)c2c(nc3n2CCCN3CCc2ccc(OC)c(OC)c2)n(C)c1=O | -5.2* | i | i | i | 70%* | i
Cc1cccc(S(=O)(=O)C(C#N)c2nc3ccccc3nc2N2CCCC2)c1 (configuration not stated) | i | i | i | i | · | ·
Cc1cc(S(=O)(=O)N2CCOCC2)ccc1OCC(=O)Nc1ccc(Br)cc1F | i | i | i | i | · | ·
CC1CCN(S(=O)(=O)c2ccc3c(c2)CC(C)N3C(=O)C2CCC2)CC1 (configuration not stated) | i | i | i | 25* | · | ·
